Consider 15 compounds from PubChem BioAssay AID743361 (Molecular Libraries Program, Specialized Chemistry Center, …, 2014).

A number with no mark means an inactive call. Calls of active or inactive are those of the source. How the calls were made is not given here. Bounds are passed on as bounds.

A word on the IC50: it is the point on the concentration scale where inhibition reaches its midpoint.

This experiment is described as follows: Rhodamine 123 quenching counterscreen activity, dose response, counter-screen for mtPTP inhibitor project, biochemical, dry powder samples, uHTS hits, fluorescence (AID 743361). Conditions: Rhodamine 123 fluorescence quenching counterscreen, cell-free. On the technique in general: The purpose of a counterscreen is to sort out artefacts and off-target activity.
Turning to `COc1ccc(Cl)c(C(=O)Nc2cccc(CN3CCN(C(=O)OC(C)(C)C)CC3)c2)c1`, the IC50 is greater than 100 µM.

For `O=C(Nc1ccc(F)cc1F)c1cc(-c2ccccc2)on1`, the IC50 was greater than 100 µM.

With `Cc1ccc(NC(=O)c2cc(-c3cccc(O)c3)on2)cc1Cl`, the IC50 was greater than 100 µM.

As to `O=S(=O)(Nc1ccc(CCN2CCCCC2)cc1)c1cccc(Cl)c1`, the IC50 was greater than 100 µM.

As to `COc1ccc(C(=O)CCN2CCCC(C)C2)cc1` (stereo not given), the IC50 was greater than 100 µM.

`O=C(Nc1ccc(Cl)cc1)c1cc(-c2cccc(O)c2)on1`: the IC50 was greater than 100 µM.

In the case of `O=C(Nc1ccc(Cl)cc1)c1cc(-c2ccccc2)on1`, the IC50 is greater than 100 µM.

With `COc1ccc(Cl)c(C(=O)Nc2ccc(CN3CCN(C)CC3)cc2)c1`, the IC50 was greater than 100 µM.

In the case of `Cc1cc(NC(=O)c2ccc(-n3cnnc3)cc2)no1`, the IC50 is greater than 100 µM.

Regarding `COc1ccc(Cl)cc1C(=O)Nc1ccc(CN2CCNCC2)cc1`, the IC50 was greater than 100 µM.

On to `COc1ccc(Cl)cc1S(=O)(=O)Nc1ccc(CN2CCN(C)CC2)cc1`, for which the IC50 is greater than 100 µM.

For `COc1ccccc1C(=O)Nc1ccc(C(=O)N2CCCCC2)cc1`, the IC50 is greater than 100 µM.

As for `CN1CCN(Cc2ccc(NS(=O)(=O)c3cccc(Cl)c3)cc2)CC1`, the IC50 is greater than 100 µM.

With `COc1ccc(Cl)cc1C(=O)Nc1cccc(CN2CCN(C(=O)OC(C)(C)C)CC2)c1`, the IC50 is 73.5 µM (active).

As to `COc1ccc(Cl)cc1C(=O)Nc1cccc(CN2CCNCC2)c1`, the IC50 was greater than 100 µM.
